# Results with a measured potency or affinity are listed apart.
# Target: Protein translocase subunit SecA (Escherichia coli (strain K12)) (UniProt P10408)
# Test: Assay to Identify E. coli SecA ATPase Inhibitors
# Assay type: functional
# Design: scale not given: direction of the effect not stated beside the values
# Settings: 30 µM
# Sequence of Protein translocase subunit SecA (Escherichia coli (strain K12)) (P10408 whole entry): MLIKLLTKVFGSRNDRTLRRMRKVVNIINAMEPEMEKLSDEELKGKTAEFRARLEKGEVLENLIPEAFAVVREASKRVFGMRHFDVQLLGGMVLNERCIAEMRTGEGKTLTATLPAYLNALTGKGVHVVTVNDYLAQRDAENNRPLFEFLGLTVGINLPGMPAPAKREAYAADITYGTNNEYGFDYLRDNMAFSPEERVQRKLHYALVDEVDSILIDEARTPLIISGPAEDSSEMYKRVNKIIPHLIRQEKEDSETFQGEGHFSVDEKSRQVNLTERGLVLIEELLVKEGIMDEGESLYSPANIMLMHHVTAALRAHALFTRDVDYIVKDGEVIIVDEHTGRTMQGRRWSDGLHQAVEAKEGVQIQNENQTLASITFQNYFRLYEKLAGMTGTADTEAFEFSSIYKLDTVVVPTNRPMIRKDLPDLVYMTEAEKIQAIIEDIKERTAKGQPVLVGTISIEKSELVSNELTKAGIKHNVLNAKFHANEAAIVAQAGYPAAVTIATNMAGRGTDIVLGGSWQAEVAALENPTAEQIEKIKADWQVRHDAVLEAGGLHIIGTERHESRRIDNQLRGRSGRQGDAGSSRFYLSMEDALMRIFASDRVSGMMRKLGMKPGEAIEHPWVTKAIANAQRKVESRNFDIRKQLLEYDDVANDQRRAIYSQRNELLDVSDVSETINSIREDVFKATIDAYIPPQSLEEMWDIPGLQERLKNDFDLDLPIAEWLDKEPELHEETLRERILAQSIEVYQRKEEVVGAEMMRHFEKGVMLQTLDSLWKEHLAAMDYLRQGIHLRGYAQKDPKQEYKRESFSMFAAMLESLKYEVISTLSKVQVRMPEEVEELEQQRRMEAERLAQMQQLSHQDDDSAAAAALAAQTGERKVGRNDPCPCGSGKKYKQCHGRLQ
row,SMILES,Percent Effect [%]
1,O=C(c1ccn[nH]1)N1CCCC(n2cncn2)C1 (stereo not given),-7.58
2,CN(c1ccncn1)C1CC2(CCN(C(=O)c3cccs3)C2)C1 (stereo not given),-5.11
3,CCC1(CO)CCCN(c2ncccc2C#N)C1 (stereo not given),-4.07
4,CCN(CC)C(=O)c1ccn(COc2cc(C)cc(C)c2)n1,-0.199
5,CCCS(=O)(=O)NCC1CCOc2ccccc2C1 (stereo not given),-7.2
6,Cc1ccc(C2CSCCN2C(=O)C2=CCCC2)o1 (stereo not given),-5.63
7,CC(C)c1nc(C(=O)N2CCOCC2CC(=O)c2ccco2)c[nH]1 (stereo not given),2.93
8,Cc1nn(C)c(N2CCOCC2)c1CNC1CCc2ccccc2C1 (stereo not given),-2.57
9,CNc1nc(C(=O)N2CCCC(c3nccn3CC3CCC3)C2)cs1 (stereo not given),-5.42
10,Cc1cc(Nc2nc(C)cs2)nc(C2CCCCN2CCO)n1 (stereo not given),-0.14
11,N#Cc1cccc(CN2CC[C@@H]3[C@@H]2CC(=O)N3Cc2cccnc2)c1,-2.43
12,O=C(NCCNc1ncccn1)N1CCSCC1,-0.808
13,CN(C)CCn1c(=O)oc2ccc(NC(=O)C3CCCO3)cc21 (stereo not given),-6.72
14,CC(NC(=O)C1=NN(C)C(=O)CC1)c1ccc(Cl)cc1Cl (stereo not given),-2.53
15,CCn1c(=O)nc2n1C(=O)N(c1cccc(Cl)c1)C2,-5.8
16,O=C(c1ccc(Cl)o1)N1CCCN(Cc2cscn2)CC1,-5.01
17,CC(N(C)Cc1nc2c(cnn2C)c(=O)[nH]1)C(C)(C)C (stereo not given),-4.87
18,CCc1noc(C2CCCCN2C(=O)c2nnc3ccccc3n2)n1 (stereo not given),-4.1
19,Cc1cccc(N2CCN(C(=O)CN3CCN(CCO)CC3)CC2)c1,-7.92
20,O=C(CCc1ccc(=O)[nH]n1)N1CCCC(COc2ccc(F)cc2)C1 (stereo not given),-2.1

row,SMILES,Percent Effect [%]
1,O=C(Cc1ccccn1)N1CCN(CC2CC2)c2ncccc2C1,-4.53
2,COc1cccc(C2CC(=O)Nc3nc(N4CCOCC4)sc32)c1OC (stereo not given),63.9
3,Cc1nccn1-c1cc(CNC(=O)C(C)(C)C)ccn1,-0.152
4,CNS(=O)(=O)c1ccc(C(=O)N2CCCC2c2ccccc2)o1 (stereo not given),-6.62
5,Cc1csc(N2CCN(C(=O)Cc3ccsc3)CC2)n1,-6.47
6,CN(Cc1cccc(F)c1)C(=O)CN1CCCC1CCc1ccccc1 (stereo not given),-3.56
7,CN(CC1(O)CCCCC1)C1CCCN(Cc2noc(C3CC3)n2)C1 (stereo not given),-0.786
8,Cc1cnnn1Cc1ncn2c1CN(Cc1cccs1)CCC2,-5.14
9,CC(C)C(=O)NCCNc1nccc(-c2cc(C(=O)O)ccn2)n1,-4.2
10,COCCN1CCC(CN(CC2CCCO2)C(=O)COC)CC1 (stereo not given),-4.47
11,CNC(=O)c1ccc(CN2CCC(N(C)Cc3noc(C)n3)C2)cc1 (stereo not given),-2.92
12,O=C([C@H]1CN(CCc2ccccc2)C[C@H]2OCC[C@@H]12)N1CCCO1,-5.74
13,O=C(Cc1ccsc1)N1C[C@@H]2CN(Cc3ccoc3)CCO[C@@H]2C1,-1.51
14,Cn1c(Cn2cccn2)nnc1C1CCN(Cc2cccnc2N)CC1,-8.22
15,Cc1cc(C)n(CC2CCCCN2CC(=O)Nc2cccnc2)n1 (stereo not given),-6.69
16,COCc1nc(C(=O)N2CCCCC2Cn2cccn2)cs1 (stereo not given),-1.64
17,Cn1nnc2c1CCN(CC1CC1)C2COCc1ccccc1 (stereo not given),-1.15
18,COCC(c1cccc(C(F)(F)F)c1)N(C)C(=O)c1ccncc1 (stereo not given),-4.42
19,Cc1ccc(C(=O)NC2CCN(Cc3noc(CC(C)C)n3)CC2)s1,-4.45
20,CCN(C(=O)CS(=O)(=O)Cc1cc(Cl)c2c(c1)OCCCO2)C1CC1,2.17

# — ChEMBL document CHEMBL3988442, “University of Dundee, Small-Polar-MMV Screening Library” (2021)
